The list is not random: actives were taken first. Their share in the collection is about 2.6%.
TRPV1 potentiator – HTS Assay for Compounds that Act as Potentiators of the Vanilloid Receptor 1. Transient receptor potential cation channel subfamily V member 1 (Homo sapiens), Q8NER1. TRPV1-expressing cells, Fluo-8 calcium influx, capsaicin EC20 potentiation. potentiation, % at 8.33 µM. hit rate 0.02% among 320,000. AID 540277, 2011; in the data active means potentiation above about 80%; inconclusive means between about 30% and that limit; further: 0% is about no effect
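Cells expressing TRPV1 were dye-loaded with Fluo-8 and read kinetically: 10 s baseline, 3 min after compound (agonist portion), then 2 min after EC20 capsaicin (allosteric enhancer portion). Calcium-bound dye fluorescence at 480/520 nm.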
TRPV1 ag – HTS Assay for Compounds that Act as Agonists of the Vanilloid Receptor 1; Transient receptor potential cation channel subfamily V member 1 (Homo sapiens), Q8NER1; TRPV1-expressing cells, Fluo-8 calcium influx, agonist mode; activation, % at 8.33 µM; hit rate 0.19% among 320,000; in the data active means activation above about 80%; inconclusive means between about 30% and that limit; further: 0% is about no effect
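TRPV1-expressing cells were cultured overnight at 35.5C and loaded with Fluo-8 calcium dye for 40 to 90 min at room temperature. After a 10 s baseline, compound was added and calcium influx was read kinetically for 3 min (ex 480/em 520 nm).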
KCNH2 3.1 inh – qHTS for Inhibitors of KCHN2 3.1: Mutant qHTS; Potassium voltage-gated channel subfamily H member 2, brain isoform KCNH2 3.1 (human); U2OS KCNH2 3.1, thallium flux FluxOr; stronger effect = lower value; activity change, % (tested at about 1.8 µM); hit rate 0.95% among 340,000; AID 720553, 2013;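 active means maximum activity change below -70%; inconclusive means maximum activity change from -70% to -50%; inactive means maximum activity change above -50%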;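 further: thallium influx rate constant from kinetic fluorescence after stimulation buffer; on the % scale 0 is the no-effect control and ±100 the full control effect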
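Measured as rate of thallium-driven FluxOr signal in transduced U2OS cells carrying the 3.1 channel, read kinetically for 2 min upon stimulation; values are rate constants scaled to DMSO control wells.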
ClpP mod – qHTS Assay for Activators of ClpP. purified B. subtilis ClpP, FRET peptide cleavage, 20 min. Potency, µM (highest dose often 57.5 µM), without a hit: at the top dose activity change, negative = active. hit rate 1.9% among 340,000; active means well fitted falling curve with a large enough effect; inconclusive means small, poorly fitted or top-dose-only effect; inactive means no such curve, though single readings can be large or run the other way; further: potency means the concentration at half of the fitted maximal effect; the source files actives as falling curves though it sought activators and does not explain the sign; nearly all actives have a fitted effect of over 65% in size
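Buffer: 100 mM Tris/HCl pH8, 100 mM KCl, 0.05% low protease BSA, 2.5% glycerol, 0.01% Tween-20. ClpP 10 microg/mL final; 20 min RT; delta FRET normalized to ADEP and DMSO controls.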
p53 reactivator – qHTS assay for re-activators of p53 using a Luc reporter; hit rate 0.063% among 320,000; Potency, µM (series often up to 92.2 µM), without a hit: top-dose activity change, positive = activation, hits mostly activators; H1299 p53-A138V BP100-luciferase reporter, luminescence, 24 h; active means well fitted activation curve with a large enough effect; inconclusive means small, poorly fitted or top-dose-only effect; inactive means no such curve, though single readings can be large or run the other way; further: potency means the concentration at half of the fitted maximal effect; % of control where 0% means no effect; nearly all actives have a fitted effect of over 45% in size
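H1299 (p53-null), stable ts p53-A138V + BP100-Luc; 1000 cells/well, Opti-MEM/10% FBS; cpd 4 pt, 1:5; 24 h, 37 deg C, 5% CO2; detection reagent 10 min RT; luminescence.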
hERG WT inh – qHTS for Inhibitors of KCHN2 3.1: Wildtype qHTS; AID 720551, 2013; activity change, % at 1.84 µM; U2OS, BacMam KCNH2, thallium flux FluxOr; stronger effect = lower value; hit rate 0.37% among 340,000; Voltage-gated inwardly rectifying potassium channel KCNH2 (Homo sapiens), Q12809;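 active means maximum activity change below -70%; inconclusive means maximum activity change between -70% and -50%; inactive means maximum activity change above -50%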; further: on the % scale 0 is the no-effect control and ±100 the full control effect
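U2OS cells transduced with wild-type KCNH2 virus are loaded with FluxOr dye for 45 min, and thallium flux is measured in kinetic reads before and after stimulation buffer. Rate constants are normalized to DMSO controls.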
An asterisk follows results filed as active; ? = inconclusive; . = no result given.

SMILES	TRPV1 potentiator	TRPV1 ag	KCNH2 3.1 inh	ClpP mod	p53 reactivator	hERG WT inh
CCOc1ccc(NC(=O)CC2C(=O)N(c3ccccc3)C(=O)N2Cc2ccco2)cc1 (stereo not drawn)	8	-1	0	25µM*	0%	-24
Cc1cccc(N2CCN(S(=O)(=O)c3csc(C(N)=O)c3)CC2)c1C	.	.	.	0%	.	.
COc1ccc(C(=O)NCc2c(C)oc(C)c2C(=O)O)cc1	9	-1	-6	16µM*	.	-2
COc1ccc(C[C@H]2CN3C(=NC[C@@H]3Cc3ccc(O)cc3)N2C[C@H](C)NC(=O)c2ccc(C)c(Br)c2)cc1	-9	0	-17	-4%	4%	-164*
O=C(NCc1ccccc1)N1CCn2c(nc3ccccc32)C1	3	0	7	32µM*	4%	-11
Cc1cccc(C(=O)Nc2ccc3oc(-c4ccncc4)nc3c2)c1	.	.	.	4%	.	.
Cc1c(Br)c([N+](=O)[O-])nn1CCCC(=O)N1CCN(c2ccccc2)CC1	8	-2	-2	14µM*	-7%	3
Cc1ccc2nccnc2c1	.	.	.	-13%	.	.
Cc1cc(C)n(CCCN2CCC(C(=O)Nc3cccc(-c4cccc(F)c4)c3)CC2)n1	6	2	-102*	1%	?	-105*
COc1ccc(NC(=O)c2cccn(CC=C(C)C)c2=O)cc1	-26	?	-102*	.	15%	-3
COc1ccc(C(=O)OC2CCCCC2CN(C)C)cc1 (stereo not drawn)	-2	-1	-16	0%	-5%	4
COc1ccc(C(=O)C2CCN(C(=O)c3ccc(F)cc3)CC2)cc1	-17	6	0	0%	10%	1
CCN(CC)CCCNC(=O)c1ccc2c(c1)sc1nc(-c3ccc(C)cc3)cn12	.	.	.	-27%	.	.
CCc1ccc(C(=O)N/N=C/c2cccc3ccccc23)nc1	-8	17	16	-2%	32µM*	-3
COc1cc(Cn2c(N)c(C#N)c3nc4ccccc4nc32)cc(OC)c1	-6	-3	14	32µM*	-10%	5
O=S(=O)(c1cccs1)N1CN(Cc2cccs2)c2nc3ccccc3nc21	11	1	-25	-12%	-1%	-8
S=c1[nH]cnc2scc(-c3ccc(Br)cc3)c12	-12	-4	0	.	0%	-84*
CCCCOc1ccc(-c2nnc(-c3ccncc3)o2)cc1	-20	?	-8	16µM*	?	1
Nc1nc2ccccc2nc1N	24	3	-15	14µM*	7%	-13
O=C(C[N+]12CCCc3cccc(c31)CCC2)c1ccccc1	.	.	.	-30%	.	.
Cc1cc(NC(=O)CSCC(=O)N(C)Cc2ccc(Cl)c(Cl)c2)no1	-6	?	10	1%	-4%	-95*
NS(=O)(=O)c1ccc(NC(=O)c2cc(-c3cccs3)nc3ccccc23)cc1	-18	?	-22	?	-5%	10
Cc1ccc(Nc2nc(-c3c(C)nc4ccccn34)cs2)cc1	0	8	-78*	28µM*	11%	-24
COC(=O)c1ccc(NC2CC(=O)N(c3ccccc3C)C2=O)cc1 (stereo not drawn)	10	2	-20	1%	3%	-6
CCOC(=O)c1nn(-c2cccc(Cl)c2)c2nc(CC(C)C)c(C#N)c(=O)n12	-42	3	-37	181%	5%	-3
Cc1cccc(NC(c2cccc(Cl)c2)c2ccc3cccnc3c2O)n1 (stereo not drawn)	.	.	.	-3%	.	.
COc1ccc(-c2cc(C(F)(F)F)n3nc(C(=O)NCc4ccco4)cc3n2)cc1	-5	6	3	16µM*	2%	-19

Screening data as filed in PubChem.
